HT1080-NT tox: kills 2HG-producing HT-1080-NT fibrosarcoma cells. HT-1080-NT fibrosarcoma viability, CellTiter-Glo ATP luminescence, 48 h. Potency, µM (highest dose often 46.1 µM), for inactives: at the top dose activity, negative = less viability, most hits filed as cytotoxic. 1.6% of 360,000 active;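 note: NT is the 2HG producing partner of a matched IDH1 knockdown line; potency is the fitted concentration of half-maximal effect; 0% = DMSO-treated cells and -100% = media-only wells without cells; nearly all actives have a fitted effect of over 55% in size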
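Luminescent CellTiter-Glo readout after 48 hours of compound exposure at 37 degrees C defined viability of HT-1080-NT cells. Activity was normalized to DMSO wells and cell-free media wells; concentration-response curves were fitted and assigned curve classes.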
IL-1B inflam inh: blocks inflammasome-driven IL-1 beta release; THP-1 LPS/ATP IL-1B secretion, AlphaLISA, 16 h; active compounds read low; activity change, % at 57.5 µM; AID 743279; 4.7% of 360,000 active; in the data active = activity change below about -50%; inconclusive = mostly about -30% to -49%
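THP-1 cells pretreated 1 hr with compounds (up to 57.5 uM final), then stimulated with LPS (250 ng/mL final) plus ATP (1.25 mM final); secreted IL-1B measured by AlphaLISA after 16 hr, decreased signal indicating inhibition.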
HT1080 IDH1KD tx: toxicity to HT-1080 IDH1 knockdown cells (counter line); Potency, µM (series often up to 46.1 µM), for inactives: at the highest dose activity, negative = toxicity, most hits filed as cytotoxic; 2% of 360,000 active; AID 686971; HT-1080 IDH1 knockdown viability, ATP luminescence, 48 h;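 note: potency is the fitted concentration of half-maximal effect; 0% = DMSO wells and -100% = cell-free medium wells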
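In this qHTS, HT-1080 cells depleted of IDH1 are exposed for 48 h at 37 °C to compound titrations. Toxicity is scored from CellTiter-Glo luminescence, with DMSO as full viability and medium alone as none.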
TDP1 cell CPT: DT40-hTDP1 cell growth loss with CPT. chicken DT40 Tdp1-/-;hTDP1 cells + 20 nM CPT, ATP luminescence, 48 h. Potency, µM (series often up to 46.2 µM), without a hit: at the top dose activity change, negative = growth inhibition, hits mostly inhibitors. 12% of 420,000 active. AID 686979; note: potency is the fitted concentration of half-maximal effect; nearly all actives have a fitted effect of over 55% in size
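Cell growth measured by CellTiter-Glo luminescence after a minimum 48 h, 37 C compound exposure with 20 nM CPT in Tdp1-knockout DT40 cells stably expressing hTDP1, seeded 400/well; qHTS titration format.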
TDP1 cell noCPT: qHTS for Inhibitors of human tyrosyl-DNA phosphodiesterase 1 (TDP1): qHTS in cells in absence of CPT | AID 686978, 2013 | Potency, µM (series often up to 46.2 µM), without a hit: at the highest dose activity change, negative = growth inhibition, actives largely listed as inhibitors | 15% of 420,000 active | DT40 Tdp1-/- hTDP1 cells, no CPT, ATP luminescence, 48 h; note: potency is the fitted concentration of half-maximal effect; nearly all actives have a fitted effect of over 55% in size
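Luminescent ATP content (CellTiter-Glo) served as the growth readout. Knockout chicken DT40 cells expressing human TDP1 were exposed to compounds without camptothecin for a minimum 48 hr at 37 °C.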
ALOX12 inh: ALOX12 (human) lipoxygenase inhibition; 1.1% of 580,000 active; AID 1671190; purified 12hLO, xylenol orange hydroperoxide absorbance; Potency, µM (series often up to 108 µM), for the others: top-dose activity change, negative = inhibition, hits mostly inhibitors; P18054; note: potency is the fitted concentration of half-maximal effect
Target sequence (P18054 whole entry, looked up): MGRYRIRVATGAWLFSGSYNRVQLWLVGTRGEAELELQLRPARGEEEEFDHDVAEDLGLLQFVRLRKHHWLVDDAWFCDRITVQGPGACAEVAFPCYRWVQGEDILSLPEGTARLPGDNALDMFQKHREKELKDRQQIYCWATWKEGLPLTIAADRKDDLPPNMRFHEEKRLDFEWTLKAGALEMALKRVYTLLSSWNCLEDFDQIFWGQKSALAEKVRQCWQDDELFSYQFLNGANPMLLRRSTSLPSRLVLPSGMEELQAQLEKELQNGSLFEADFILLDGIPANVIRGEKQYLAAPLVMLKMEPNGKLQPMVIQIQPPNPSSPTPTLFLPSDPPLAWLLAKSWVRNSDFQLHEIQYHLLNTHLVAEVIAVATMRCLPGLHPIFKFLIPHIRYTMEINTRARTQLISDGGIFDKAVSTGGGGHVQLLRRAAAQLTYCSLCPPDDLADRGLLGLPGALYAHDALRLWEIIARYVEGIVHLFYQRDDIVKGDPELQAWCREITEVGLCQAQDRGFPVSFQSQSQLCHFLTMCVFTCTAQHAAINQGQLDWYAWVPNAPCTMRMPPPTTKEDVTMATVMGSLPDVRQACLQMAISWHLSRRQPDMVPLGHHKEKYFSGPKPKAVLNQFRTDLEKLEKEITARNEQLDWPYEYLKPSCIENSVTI
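Hydroperoxide product was detected by ferrous iron/xylenol orange as the 573 to 405 nm absorbance ratio. Arachidonic acid at 40 uM (final) was turned over for 30 min at room temperature by 150 nM human 12hLO, pH 7.0 Hepes buffer, after 15 min compound preincubation.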
* marks the source's active call; other numbers are inactive results; u = inconclusive; x = no result given; [ ] = dose if it differs, or a comment. The full list was thinned out, with hits kept by preference. Unless noted, calls come from the whole dose curve; as a rule, active = well fitted curve in the direction sought with a large enough effect; inconclusive = small, poorly fitted or top-dose-only effect, or another doubt; inactive = no such curve, though single readings can be large; an effect the other way counts as inactive or inconclusive. Unless noted, % is set by controls: 0 for no effect and ±100 for the full control effect.

SMILES	HT1080-NT tox	IL-1B inflam inh	HT1080 IDH1KD tx	TDP1 cell CPT	TDP1 cell noCPT	ALOX12 inh
CS(=O)(=O)c1cccc(C(=O)Nc2ccc(-c3nc4ccccc4[nH]3)cc2)c1	12µM*	-4	12µM*	8.2µM*	7.3µM*	0%
CSc1ccc(NC(=O)c2ccc3c(c2)NC(=O)CS3)cc1	x	x	x	x	x	-6%
Cn1nc([N+](=O)[O-])nc1Sc1cccc2cccnc12	-21%	90	-12%	6.5µM*	21µM*	-25%
O=C1CCCCN1CC(=O)N1CCCC(c2ccccc2)(c2ccccc2)C1	x	x	x	x	x	89%
Cc1cccc(C(=O)Oc2ccccc2/C=N/Nc2ccc([N+](=O)[O-])cc2)c1	-14%	-6	-10%	29µM*	16µM*	u
COc1cc(/C=C2\SC(=N)N(c3ccc(F)cc3)C2=O)ccc1O	u	2	u	26µM*	23µM*	u
Cc1cc(NC(=O)c2ccc(Cl)cc2)ccc1NC(=O)c1ccccc1Cl	3%	-21	-1%	u	-23%	88%
S=C(Nc1ccccc1Cl)NC1CCN(Cc2ccccc2)CC1	-2%	-7	1%	21µM*	18µM*	-22%
O=C(Nc1ccsc1C(=O)O)c1ccc(Cl)cc1	-9%	17	-1%	5%	u	u
CCOC(=O)C1CCN(C(c2cccnc2)c2c(NC(=O)c3ccco3)sc(C)c2C)CC1 (stereo not drawn)	-19%	-29	u	1.6µM*	1.8µM*	-6%
Cc1nc2ccc(C(=O)N3c4ccccc4CC3C)cc2s1 (stereo not drawn)	u	32	18µM*	23µM*	u	-6%
CCOC(=O)c1cnc(SCc2nc(-c3ccc(Cl)cc3)oc2C)nc1N	x	x	x	x	x	-1%
CCc1ccc(CN(Cc2ccco2)C(=O)COc2ccccc2Cl)cc1	x	x	x	u	23µM*	0%
Cc1cccc(OCCN2C(=O)c3ccccc3C2=O)c1	4%	49	4%	-13%	9%	-1%
COc1ccccc1C(CC(=O)Nc1ccc(C)c(C)c1)c1ccc(OC(C)C)cc1 (stereo not drawn)	u	6	u	u	21µM*	-8%
COc1ccc(S(=O)(=O)Nc2ccc(S(=O)(=O)N3CCCCC3)cc2)cc1C	-1%	10	-2%	0%	-11%	0%
CS(=O)(=O)N(CC(=O)N1CCN(c2ccccc2F)CC1)c1cc(C(F)(F)F)ccc1Cl	9%	0	0%	u	16µM*	x
O=c1[nH]c(SCc2nc3ccccc3c(=O)n2-c2ccccc2C(F)(F)F)nc2ccccc12	-7%	-81*	-14%	16µM*	u	-16%
Clc1cccc(CSc2nc(NCCc3ccccc3)c3ccccc3n2)c1	x	x	x	u	u	-16%
O=C(NC(c1ccc(Cl)cc1)c1cnccn1)C1CCN(CCCOc2ccccc2)CC1 (stereo not drawn)	u	-58*	u	23µM*	21µM*	u
CC(=O)Nc1ccccc1OC(C)C(=O)NC(C)c1ccc(F)cc1 (stereo not drawn)	11%	19	6%	9%	u	-16%
O=C1c2ccccc2C(c2ccc(NC(=O)C(c3ccccc3)c3ccccc3)cc2)(c2ccc(NC(=O)C(c3ccccc3)c3ccccc3)cc2)c2ccccc21	x	x	x	x	x	0%
CC(C)OC(=O)c1c(NS(=O)(=O)c2ccccc2)sc2c1CCCC2	-16%	0	u	6.5µM*	5.2µM*	-24%[57.4 µM]
COc1ccc(-c2noc([C@@H](C)NC(=O)c3cc(C)oc3C)c2C(=O)O)cc1	x	x	x	x	x	39%[176 µM]
CC(C)(C)C1C/C(=C/c2ccccn2)C(=O)/C(=C/c2ccccn2)C1 (stereo not drawn)	0.73µM*	-93*	0.65µM*	0.92µM*	0.52µM*	x
SMILES	HT1080-NT tox	IL-1B inflam inh	HT1080 IDH1KD tx	TDP1 cell CPT	TDP1 cell noCPT	ALOX12 inh
CC(CCc1ccccc1)NC(=O)C1(c2ccccc2)CCCC1 (stereo not drawn)	x	x	x	x	x	39%
CN(C)c1ccc(NCc2cccc(Br)c2)cc1	x	x	x	x	x	7.9µM*
Cc1nc(N2CCC(NC(=O)C3CCCCC3)CC2)cc(C(F)(F)F)n1	x	x	x	x	x	15%
O=C(Cc1cccc(Cl)c1)N1CCC(c2nn(-c3ccc(F)cc3)c(=O)[nH]2)CC1	x	x	x	x	x	-19%
COc1ccc(OCC(=O)N2CCN(c3cccc(Cl)c3)CC2)cc1	-1%	-5	-2%	u	u	14%
O=C(Nc1ccc(Br)cc1)c1cccc(S(=O)(=O)Nc2cnc3ccccc3c2)c1	u	u	u	-29%	u	u
CCOC(=O)C1CCN(c2cc3c(cc2NC(=O)c2ccc(OC)c(OC)c2)n(C)c(=O)n3C)CC1	1%	9	-1%	9.2µM*	5.8µM*	u
COc1ccc(OC)c(-n2c(=O)c(C#N)cc3c(=O)n4cccc(C)c4nc32)c1	x	x	x	x	x	-17%
Cc1ccc(-n2nc3c(N4CCC(C(=O)N5CCCCCC5)CC4)nnc(C)c3c2C)cc1	-1%	-9	-10%	7.3µM*	5.8µM*	x
COc1ccc(NC(=O)C(c2ccccc2F)n2c(=O)c(-c3ccco3)nc3ccccc32)cc1 (stereo not drawn)	-5%	-15	-6%	u	u	u
COC1CCC12CCN(C(=O)NC(C)(C)C)CC2 (stereo not drawn)	x	x	x	x	x	41%
CCCc1ccc(S(=O)(=O)N2CCC(c3nnc(-c4cccc(C)c4)o3)CC2)cc1	x	x	x	5.2µM*	4.6µM*	1%
Clc1ccc(CN2C3=NCCCN3c3ccccc32)cc1Cl	u	x	u	-120%	15µM*	-14%
COc1cccc([S+](=O)([O-])N2CCNc3cnc(Nc4cccnc4)nc3C2)c1	x	x	x	x	x	-3%[176 µM]
COc1ccc(N2CCN(c3oc(Cc4ccccc4)nc3C#N)CC2)cc1	-4%	-7	u	u	13µM*	-35%
COc1ccc(C(=O)c2[nH]c(N)c(C(=O)NCCc3c[nH]c4ccccc34)c2-c2ccccc2Br)cc1	u	0	u	13µM*	u	0%
CC(=O)/C(=N\Nc1ccccc1)Oc1ccc([N+](=O)[O-])cc1	-8%	28	-2%	-17%	6%	-20%
Cc1ccc(NC(=O)CSC2=C(C#N)C(c3ccco3)C3=C(CCCC3=O)N2)cc1 (stereo not drawn)	-2%	-52*	4%	-24%	u	-28%
CC(C)CCN1CCCC2(CN[S+](=O)([O-])c3ccccc3N2)C1 (stereo not drawn)	x	x	x	x	x	34%[176 µM]
O=C(NCCc1ccccc1)C12CC3CC(CC(C3)C1)C2	x	x	x	x	x	-23%
CCc1ccccc1N(CC(=O)N1CCN(c2ccc(F)cc2)CC1)S(C)(=O)=O	-4%	1	8%[9.24 µM]	15µM*	23µM*	u

Screening results (PubChem BioAssay)
